ELG1 repair inh: inhibitors of ELG1-dependent DNA repair in HEK293T cells; HEK293T ELG1-luciferase reporter, luminescence, 16 h; DNA damage induced by 5-fluorouridine; Potency, µM (top dose mostly 46.1 µM), hits mostly inhibitors; 330,000 tested, 2.3% active; further: nearly all actives have a fitted effect of over 55% in size
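HEK293T cells expressing luciferase-tagged ELG1 (2,000/well) received 5-Fluorouridine plus compound or DMSO for 16 hr at 37 °C. Luciferase was read by ONE-Glo luminescence after 30 min at room temperature.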
TDP1 cell CPT: DT40-hTDP1 cell growth loss with CPT. Potency, µM (series often up to 46.2 µM), most hits filed as inhibitors. 420,000 tested, 12% active. chicken DT40 Tdp1-/-;hTDP1 cells + 20 nM CPT, ATP luminescence, 48 h; further: nearly all actives have a fitted effect of over 55% in size
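Chicken DT40 Tdp1-/- cells complemented with human TDP1, 400 cells/well, exposed to compounds plus 20 nM camptothecin for at least 48 h at 37 C; viability read as ATP content by CellTiter-Glo luminescence.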
TDP1 cell noCPT: qHTS for Inhibitors of human tyrosyl-DNA phosphodiesterase 1 (TDP1): qHTS in cells in absence of CPT; Potency, µM (highest dose often 46.2 µM), actives largely listed as inhibitors; DT40 Tdp1-/- hTDP1 cells, no CPT, ATP luminescence, 48 h; 420,000 tested, 15% active; further: nearly all actives have a fitted effect of over 55% in size
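No-CPT arm: Tdp1-/-;hTDP1 DT40 cells (400/well) plus compounds, incubated ≥48 hr at 37 °C. Readout CellTiter-Glo luminescence.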
IL-1B inflam inh: blocks inflammasome-driven IL-1 beta release; THP-1 LPS/ATP IL-1B secretion, AlphaLISA, 16 h; stronger effect = lower value; activity change, % at 57.5 µM; 360,000 tested, 4.7% active; AID 743279; in the data active means activity change below about -50%; inconclusive means mostly about -30% to -49%
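THP-1 cells pretreated 1 hr with compounds (up to 57.5 uM final), then stimulated with LPS (250 ng/mL final) plus ATP (1.25 mM final); secreted IL-1B measured by AlphaLISA after 16 hr, decreased signal indicating inhibition.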
RORg inh: blocks mouse ROR gamma transcriptional activity. P51450. Drosophila S2 Gal4-RORgamma UAS-luciferase reporter, 20 h. Potency, µM (highest dose often 53.6 µM), usual class: inhibitors. 310,000 tested, 5.4% active. AID 2551; further: nearly all actives have a fitted effect of over 60% in size
Target sequence (P51450 whole entry, looked up, the tested form may be a part): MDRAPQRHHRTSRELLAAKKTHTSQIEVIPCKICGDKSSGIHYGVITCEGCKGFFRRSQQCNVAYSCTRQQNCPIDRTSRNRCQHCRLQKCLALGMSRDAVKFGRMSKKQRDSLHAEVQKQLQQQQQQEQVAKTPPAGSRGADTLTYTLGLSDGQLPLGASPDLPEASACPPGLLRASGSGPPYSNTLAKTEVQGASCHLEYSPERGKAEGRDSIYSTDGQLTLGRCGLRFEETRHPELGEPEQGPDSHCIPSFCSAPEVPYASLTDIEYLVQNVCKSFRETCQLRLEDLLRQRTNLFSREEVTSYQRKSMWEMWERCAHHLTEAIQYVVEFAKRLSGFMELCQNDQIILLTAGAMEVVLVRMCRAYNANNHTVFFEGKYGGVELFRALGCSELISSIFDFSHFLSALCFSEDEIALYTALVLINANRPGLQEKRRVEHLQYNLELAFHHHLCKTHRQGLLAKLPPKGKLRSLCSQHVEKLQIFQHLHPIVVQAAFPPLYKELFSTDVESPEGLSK
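Luminescence from a UAS-regulated Photinus luciferase reporter in stably transfected Drosophila Schneider cells is measured; decreased signal marks ROR gamma inhibition. Fusion expression is induced by 700 uM copper sulfate for 20 hr.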
VP16 counter: counter-screen for ROR gamma inhibitors: Gal4-VP16 reporter. AID 2546. Drosophila S2 Gal4-VP16 UAS-luciferase, luminescence, 20 h. Potency, µM (top dose mostly 53.6 µM), usual class: inhibitors. 310,000 tested, 3.5% active;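 further: Gal4-VP16 expression switched on by copper sulfate through the metallothionein promoter; nearly all actives have a fitted effect of over 50% in size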
Hits are given with their value; ! = repeats disagree; [ ] = dose if it differs, or a comment. A selection: hits, their analogues and other compounds. The true share with any hit is near 21%. Unless noted, the call rests on the fitted dose curve; in most records, active means well fitted curve in the direction sought with a large enough effect; inconclusive means small, poorly fitted or top-dose-only effect, or another doubt; inactive means no such curve, though single readings can be large; an effect the other way counts as inactive or inconclusive.

Cc1c(CN2CCc3c([nH]c4ccccc34)C2C2CCCCC2)cnn1C (stereo not given) was read as ELG1 repair inh inactive, TDP1 cell CPT inactive, TDP1 cell noCPT 16µM, IL-1B inflam inh inactive, RORg inh inactive and VP16 counter inactive.
Cc1ccc(C2CC(=O)n3nc(-c4cccc(C)c4)nc3S2)cc1 (stereo not given) was read as TDP1 cell CPT inactive and TDP1 cell noCPT inactive.
CCOCCCNC(=S)N1CCC(NC(=O)C23CC4CC(CC(C4)C2)C3)CC1 was read as ELG1 repair inh inactive, TDP1 cell CPT inactive, TDP1 cell noCPT inactive, IL-1B inflam inh inactive, RORg inh inactive and VP16 counter inactive[10 µM].
`O=C(Nc1cccc(Cl)c1)c1ccc2c(c1)CCN2S(=O)(=O)c1ccccc1` gave TDP1 cell CPT 13µM and TDP1 cell noCPT 21µM.
Screening CCOc1ccc(NC(=O)c2cnn(-c3ccc(C)c(C)c3)c2C2CCN(C(=O)OC(C)(C)C)CC2)cc1 returned TDP1 cell CPT 16.4µM and TDP1 cell noCPT 16.4µM.
For COc1ccc(NC(=O)C2(C)CCN2C(=O)CC2CCCC2)cc1OC (stereo not given) the results were TDP1 cell CPT inactive, TDP1 cell noCPT inactive and IL-1B inflam inh inactive.
For COc1ccc(C2Nc3ccccc3C(=O)N2Cc2ccco2)cc1COc1ccccc1F (stereo not given) the results were ELG1 repair inh 18µM, TDP1 cell CPT inconclusive, TDP1 cell noCPT inconclusive, IL-1B inflam inh -69, RORg inh inactive and VP16 counter inactive.
`C=CCn1c(=O)c2ccccc2n2c(Sc3nnnn3-c3ccccc3)nnc12` gave ELG1 repair inh inactive, TDP1 cell CPT inconclusive, TDP1 cell noCPT inconclusive, IL-1B inflam inh inactive, RORg inh inactive and VP16 counter inactive.
For COC(=O)C1=CN(c2ccc(OC)cc2)C=C(C(=O)OC)C1c1ccc(C)c([N+](=O)[O-])c1 the results were ELG1 repair inh inactive, TDP1 cell CPT inconclusive, TDP1 cell noCPT 21µM, IL-1B inflam inh inactive, RORg inh inactive and VP16 counter inactive.
`COc1c(C)cc(Br)cc1C(=O)Nc1cccc(-c2nc3ncccc3o2)c1` gave ELG1 repair inh 18.4µM, TDP1 cell CPT 20.6µM, TDP1 cell noCPT 20.6µM, IL-1B inflam inh inactive, RORg inh inactive and VP16 counter inactive.
`Cc1cc(C)n2nc(SC(C)C(=O)Nc3ccccc3F)nc2n1` (stereo not given) gave ELG1 repair inh inactive, TDP1 cell CPT inactive, TDP1 cell noCPT inactive and IL-1B inflam inh inactive.
Screening CC(C(=O)OCC(=O)Nc1cccc(S(=O)(=O)N2CCOCC2)c1)N1C(=O)c2ccccc2C1=O (stereo not given) returned ELG1 repair inh inactive, TDP1 cell CPT inactive, TDP1 cell noCPT inactive, IL-1B inflam inh inactive, RORg inh inactive and VP16 counter inactive.
For CCCCN(C=O)c1c(CC)nc2c(OCC(=O)c3ccc(F)cc3)cccn12 the results were TDP1 cell CPT inconclusive, TDP1 cell noCPT inconclusive and IL-1B inflam inh inactive.
CCCCC(=O)Nc1nnc(-c2ccco2)o1 was read as ELG1 repair inh inactive, TDP1 cell CPT inactive, TDP1 cell noCPT inactive, IL-1B inflam inh inactive, RORg inh inactive and VP16 counter inactive.
`CCOC(=O)C1CCCN(C(=O)c2ccc(OC)c(OC)c2)CC1` (stereo not given) gave TDP1 cell CPT inactive, TDP1 cell noCPT inactive and IL-1B inflam inh inactive.
CCN(CC)c1ccc(-n2c(C)c(C(C)=O)c(C(C)=O)c2C)cc1 was read as ELG1 repair inh 10µM, TDP1 cell CPT 23µM, TDP1 cell noCPT 10µM, IL-1B inflam inh inactive, RORg inh inactive and VP16 counter inactive.
Screening Cc1cccc(NC(=O)C(=O)c2cc(C)n(-c3ccccc3)c2C)c1C returned TDP1 cell CPT inactive and TDP1 cell noCPT inconclusive.
Screening COc1ccc(NC(=O)Cn2cc(C(=O)c3ccc(C)c(C)c3)c(=O)c3cc(OC)ccc32)cc1 returned TDP1 cell CPT inactive and TDP1 cell noCPT inactive.
Cc1nc2ccccn2c1C(=O)/C=C/c1ccc(F)cc1 was read as ELG1 repair inh inconclusive, TDP1 cell CPT inconclusive, TDP1 cell noCPT 21µM, IL-1B inflam inh -108, RORg inh 8.9µM and VP16 counter inconclusive.
Screening CN1CCN(c2ncc3nc(-c4ccc(Cl)cc4)c(=O)n(C)c3n2)CC1 returned TDP1 cell CPT 21µM, TDP1 cell noCPT inconclusive, RORg inh inactive and VP16 counter inactive.
`O=C(Nc1nnc(-c2ccco2)o1)c1ccc([N+](=O)[O-])s1` gave ELG1 repair inh inconclusive, TDP1 cell CPT 8.2µM, TDP1 cell noCPT 9.2µM, IL-1B inflam inh inactive, RORg inh 0.89µM and VP16 counter 2.8µM.
Screening CN(C)c1ccc(NS(=O)(=O)c2ccc(-c3csnn3)cc2)cc1 returned ELG1 repair inh inconclusive, TDP1 cell CPT inconclusive, TDP1 cell noCPT 13µM, IL-1B inflam inh inactive, RORg inh inactive and VP16 counter inactive.
`CCSc1nnc(SCC(=O)Nc2cc(C)on2)s1` gave ELG1 repair inh inactive, TDP1 cell CPT inactive, TDP1 cell noCPT inactive and IL-1B inflam inh inactive.
Screening COc1ccc(NC(=O)CCc2ccc(OC)c(OC)c2)cn1 returned ELG1 repair inh inactive, TDP1 cell CPT inactive, TDP1 cell noCPT inactive, IL-1B inflam inh inactive, RORg inh inactive and VP16 counter inactive.
CCOC(=O)CNCCC(=O)c1ccc(Br)cc1 was read as ELG1 repair inh inactive, TDP1 cell CPT 5.8µM, TDP1 cell noCPT 6.51µM, IL-1B inflam inh inconclusive, RORg inh inactive and VP16 counter inconclusive.
For C[C@H](c1ccccc1)N1C[C@@H](COCc2ccccc2)Oc2cc(N3CC[C@@H](N(C)C)C3)ccc2S1(=O)=O the results were TDP1 cell CPT 18.4µM, TDP1 cell noCPT inconclusive and IL-1B inflam inh inactive.
`COc1ccc(OC)c(/C(O)=C/C(=O)C(=O)Nc2cc(C)ccc2OC)c1` gave ELG1 repair inh inactive, TDP1 cell CPT inconclusive, TDP1 cell noCPT inconclusive, IL-1B inflam inh inactive, RORg inh 3.55µM and VP16 counter 11.2µM.
O=C(Cc1cccs1)N(Cc1cccs1)C1(C(=O)NC2CCCC2)CCCCC1 was read as ELG1 repair inh inconclusive, TDP1 cell CPT 8.2µM, TDP1 cell noCPT 6.5µM, IL-1B inflam inh inactive, RORg inh inactive and VP16 counter inactive.

Screens (PubChem BioAssay)
